Measured values: PubChem BioAssay AID1159580 (chemical genetic matrix, 2015)
In all, about 5,500 compounds went through this assay and about 2,000 (36%) were called active. Another 18% or so got no clear call; they are omitted. Rule as the data show it: active = normalized growth mostly below about 0.91 (no sharp cut-off); inconclusive = no clear call, values can overlap the other calls; inactive = mostly above about 0.92. The list shows a part of the results.

Assay: chemical genetic growth profiling, strain panel (AID 1159580);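 also: tested at 20 µM; growth read once vehicle control cultures reached saturation at 30 °C; 1 = growth at the plate median or of vehicle wells; lower values mean less growth of the strain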
Conditions: growth OD

Measured: normalized growth

COc1cc(CNC(=O)CCCC/C=C/C(C)C)ccc1O
inactive: S. cerevisiae deletion strains, locus YJR043C, strain POL32, hits give low values 1 | S. cerevisiae deletion strains, locus YJR066W, strain TOR1, hits give low values 0.95 | S. cerevisiae deletion strains, locus YKL009W, strain mrt4, hits give low values 0.926 | S. cerevisiae deletion strains, locus YKL068W, hits give low values 1.01 | S. cerevisiae deletion strains, locus YKL085W, strain MDH1 (second series), hits give low values 1 | S. cerevisiae deletion strains, locus YKL085W, strain MDH1, hits give low values 1 | S. cerevisiae deletion strains, locus YKL160W, strain elf1, hits give low values 0.97 | S. cerevisiae deletion strains, locus YKL190W, strain CNB1, hits give low values 0.998 | S. cerevisiae deletion strains, locus YKR001C, strain vps1, hits give low values 0.997 | S. cerevisiae deletion strains, locus YKR026C, strain gcn3, hits give low values 0.97 | S. cerevisiae deletion strains, locus YKR091W, strain srl3, hits give low values 0.981 | S. cerevisiae deletion strains, locus YLL001W, strain dnm1, hits give low values 0.955 | S. cerevisiae deletion strains, locus YLL026W, hits give low values 0.987 | S. cerevisiae deletion strains, locus YLL041C, strain sdh2, hits give low values 0.987 | S. cerevisiae deletion strains, locus YLR027C, strain aat2, hits give low values 0.975 | S. cerevisiae deletion strains, locus YLR039C, strain RIC1, hits give low values 1.07 | S. cerevisiae deletion strains, locus YLR058C, strain SHM2, hits give low values 1.02 | S. cerevisiae deletion strains, locus YLR102C, strain apc9, hits give low values 0.986 | S. cerevisiae deletion strains, locus YLR113W, strain HOG1, hits give low values 1.02 | S. cerevisiae deletion strains, locus YLR221C, strain rsa3, hits give low values 0.978 | S. cerevisiae deletion strains, locus YLR258W, strain gsy2, hits give low values 0.986 | S. cerevisiae deletion strains, locus YLR262C, strain YPT6 (second series), hits give low values 0.966 | S. cerevisiae deletion strains, locus YLR262C, strain YPT6, hits give low values 1.11 | S. cerevisiae deletion strains, locus YLR268W, strain sec22, hits give low values 0.967 | S. cerevisiae deletion strains, locus YLR320W, strain mms22, hits give low values 0.995 | S. cerevisiae deletion strains, locus YLR330W, strain CHS5, hits give low values 1.02 | S. cerevisiae deletion strains, locus YLR342W, strain FKS1 (second series), hits give low values 1.02 | S. cerevisiae deletion strains, locus YLR342W, strain FKS1, hits give low values 0.978 | S. cerevisiae deletion strains, locus YLR357W, strain rsc2, hits give low values 1.03 | S. cerevisiae deletion strains, locus YLR370C, strain arc18, hits give low values 0.977 | S. cerevisiae deletion strains, locus YLR371W, strain rom2, hits give low values 1.01 | S. cerevisiae deletion strains, locus YLR384C, strain iki3, hits give low values 0.975 | S. cerevisiae deletion strains, locus YLR418C, strain cdc73, hits give low values 1 | S. cerevisiae deletion strains, locus YML016C, strain PPZ1, hits give low values 0.998 | S. cerevisiae deletion strains, locus YML032C, strain rad52, hits give low values 0.988 | S. cerevisiae deletion strains, locus YML120C, strain ndi1, hits give low values 0.984 | S. cerevisiae deletion strains, locus YML124C, strain tub3, hits give low values 0.986 | S. cerevisiae deletion strains, locus YMR058W, strain fet3, hits give low values 1 | S. cerevisiae deletion strains, locus YMR078C, strain ctf18, hits give low values 1 | S. cerevisiae deletion strains, locus YMR125W, strain sto1, hits give low values 1 | S. cerevisiae deletion strains, locus YMR129W, hits give low values 0.974 | S. cerevisiae deletion strains, locus YMR205C, strain PFK2, hits give low values 0.975 | S. cerevisiae deletion strains, locus YMR223W, strain ubp8, hits give low values 1 | S. cerevisiae deletion strains, locus YMR231W, strain pep5, hits give low values 1 | S. cerevisiae deletion strains, locus YMR307W, strain GAS1, hits give low values 1.04 | S. cerevisiae deletion strains, locus YNL067W, strain RPL9B, hits give low values 1 | S. cerevisiae deletion strains, locus YNL071W, strain lat1, hits give low values 0.979 | S. cerevisiae deletion strains, locus YNL183C, strain NPR1, hits give low values 0.96 | S. cerevisiae deletion strains, locus YNL209W, strain ssb2, hits give low values 1 | S. cerevisiae deletion strains, locus YNL233W, strain BNI4, hits give low values 0.995 | S. cerevisiae deletion strains, locus YNL248C, strain rpa49, hits give low values 0.926 | S. cerevisiae deletion strains, locus YNL250W, strain rad50, hits give low values 1.01 | S. cerevisiae deletion strains, locus YNL271C, strain bni1, hits give low values 0.984 | S. cerevisiae deletion strains, locus YNL298W, strain CLA4, hits give low values 0.992 | S. cerevisiae deletion strains, locus YNL307C, strain MCK1, hits give low values 0.988 | S. cerevisiae deletion strains, locus YNL322C, strain KRE1 (second series), hits give low values 0.98 | S. cerevisiae deletion strains, locus YNL322C, strain KRE1, hits give low values 1.01 | S. cerevisiae deletion strains, locus YNR049C, strain mso1, hits give low values 0.985 | S. cerevisiae deletion strains, locus YNR052C, strain pop2, hits give low values 0.985 | S. cerevisiae deletion strains, locus YOL012C, strain htz1 1.39 | S. cerevisiae deletion strains, locus YOL147C, strain pex11, hits give low values 0.973 | S. cerevisiae deletion strains, locus YOR001W, strain rrp6, hits give low values 0.956 | S. cerevisiae deletion strains, locus YOR061W, strain CKA2, hits give low values 1.02 | S. cerevisiae deletion strains, locus YOR069W, strain VPS5, hits give low values 1.01 | S. cerevisiae deletion strains, locus YOR070C, strain gyp1, hits give low values 0.99 | S. cerevisiae deletion strains, locus YOR080W, strain dia2, hits give low values 0.979 | S. cerevisiae deletion strains, locus YOR083W, strain WHI5, hits give low values 0.962 | S. cerevisiae deletion strains, locus YOR106W, strain vam3, hits give low values 0.967 | S. cerevisiae deletion strains, locus YOR136W, strain idh2, hits give low values 0.988 | S. cerevisiae deletion strains, locus YOR144C, strain elg1, hits give low values 0.996 | S. cerevisiae deletion strains, locus YOR184W, strain ser1, hits give low values 0.995 | S. cerevisiae deletion strains, locus YOR231W, strain MKK1, hits give low values 1.02 | S. cerevisiae deletion strains, locus YOR265W, strain rbl2, hits give low values 0.982 | S. cerevisiae deletion strains, locus YOR270C, strain vph1, hits give low values 1 | S. cerevisiae deletion strains, locus YOR290C, strain snf2, hits give low values 1 | S. cerevisiae deletion strains, locus YOR316C, strain cot1, hits give low values 0.987 | S. cerevisiae deletion strains, locus YPL051W, strain arl3, hits give low values 0.97 | S. cerevisiae deletion strains, locus YPL078C, strain atp4, hits give low values 0.974 | S. cerevisiae deletion strains, locus YPL106C, strain sse1, hits give low values 0.995 | S. cerevisiae deletion strains, locus YPL240C, strain hsp82, hits give low values 0.991 | S. cerevisiae deletion strains, locus YPL256C, strain CLN2, hits give low values 0.986 | S. cerevisiae deletion strains, locus YPR119W, strain clb2, hits give low values 0.994 | S. cerevisiae deletion strains, locus YPR141C, strain kar3, hits give low values 0.996 | S. cerevisiae deletion strains, locus YPR163C, strain tif3, hits give low values 0.981 | S. cerevisiae deletion strains, locus YPR167C, strain met16, hits give low values 1.01 | S. cerevisiae deletion strains, strain wtn01, hits give low values 0.963 | S. cerevisiae strains, strain wild type, hits give low values 1
